In PubChem BioAssay (NCI):
This is part of a sample that, as a whole, favours compounds with a hit. Of some 83,000 tested, about 20% had one in any assay.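 Values shown are percent growth following 48 h exposure of cells in 96-well plates to a single concentration of compound; below 10 was considered active.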 Activity calls are given as the source filed them.

Legend:
Experiment in all cases: NCI-60 one-dose screen, 48 h (100 = growth as untreated, 0 = no growth, -100 = all killed)
Settings in all cases: 10 µM unless noted
[1] = system: NCI-H23 lung
[2] = system: NCI-H226 lung
[3] = system: NCI-H322M lung
[4] = system: HOP-62 NSCLC
[5] = system: NCI-H460 lung
[6] = system: HOP-92 NSCLC
[7] = system: NCI-H522 lung
[8] = system: A549/ATCC NSCLC
[9] = system: 786-0 renal
[10] = system: COLO 205 colon
[11] = system: DU-145 prostate
[12] = system: K-562 leukemia
[13] = system: MALME-3M melanoma
[14] = system: MDA-MB-231 breast
[15] = system: RXF 393 renal
[16] = system: SF-268 CNS
[17] = system: SF-539 CNS
[18] = system: UACC-257 melanoma
[19] = system: M14 melanoma
[20] = system: SF-295 CNS

Measured: growth

OC(c1cc2cc(Cl)c(Cl)cc2c2cc(C(F)(F)F)ccc12)C1CCCCN1 (stereo not drawn)
active: [1] -52.9% | [2] -72.3% | [3] -8.7% | [4] -80.7% | [5] -71.8% | [6] -70.9% | [7] -78.4% | [8] -84% | [9] -78.1% | [10] -88.2% | [11] -86.2% | [12] -63.5% | [13] -17.6% | [14] -71.3% | [15] -96.2% | [16] -88.6% | [17] -57.9% | [18] -73% | [19] -80.9%

CCCCCCN(CCCCCC)C(=N)c1ccnc2ccccc12
active: [10] -74.7%
inactive: [1] 72.5% | [2] 89.2% | [3] 76% | [4] 100% | [5] 55.4% | [6] 57.5% | [7] 71.7% | [8] 78.4% | [9] 57% | [11] 85.1% | [12] 16.8% | [13] 76.2% | [14] 58.1% | [15] 70.3% | [16] 83.8% | [17] 79.7% | [18] 69.9% | [19] 18.9%

COc1cc(C(=O)/C=C/c2cccnc2Nc2ccc(Cl)cc2)cc(OC)c1OC
active: [1] -17.5% | [2] -82.7% | [3] 9.66% | [4] -68.6% | [5] 4.24% | [6] -54.5% | [7] -58.4% | [8] -29.2% | [9] -83.4% | [10] -81.4% | [11] -59.2% | [13] -48.1% | [14] -50.7% | [15] -85.7% | [16] -87.7% | [20] 7.32% | [17] -80.2% | [18] -63.5%

CCC#CC[C@H](O)C/C=C1/C(=O)C=C[C@@H]1C/C=C\CCCC(=O)OC
active: [1] -13.4% | [2] -62.8% | [4] -8.26% | [5] -34.6% | [7] -90.1% | [9] -28.3% | [10] -23% | [15] -74.1% | [20] -25.6% | [17] -5.91% | [18] -6.54% | [19] 5.13%
inactive: [3] 48.1% | [6] 35.8% | [8] 32.6% | [11] 23% | [13] 23.4% | [14] 12.7% | [16] 23.8%

Cc1cc(N2CCCCCC2)nc(NC2CCCC(Nc3ccnc4cc(Cl)ccc34)C2)n1 (stereo not drawn)
active: [1] -50.8% | [2] -61.3% | [3] -70.9% | [4] -83% | [5] -82.2% | [6] -82% | [7] -72% | [8] -68.3% | [9] -96.3% | [10] -80.1% | [11] -70.7% | [13] -89% | [14] -88.5% | [15] -81% | [16] -70% | [20] -85.1% | [17] -92.1% | [18] -78.9% | [19] -86.5%

CCCCCC(=O)Oc1ccc(/C(=C(\C)c2ccc(OC)cc2)c2ccc(OCCN3CCCCC3)cc2)cc1
inactive: [1] 67.1% | [2] 98.7% | [3] 78.2% | [4] 63.1% | [5] 51.6% | [6] 81.7% | [7] 74.6% | [8] 53.2% | [9] 46.8% | [11] 79.8% | [13] 64.3% | [14] 66.1% | [15] 70.2% | [16] 71.1% | [20] 38.9% | [17] 40.8%
active: [10] -32.6% | [18] 8.72% | [19] -39.2%

Cc1cc(N2CCOCC2)nc(N[C@@H]2CCC[C@H](Nc3ccnc4cc(Cl)ccc34)C2)n1
inactive: [1] 62% | [2] 34.2% | [3] 27.2% | [5] 12.2% | [8] 13.8% | [11] 26.2% | [16] 19.1%
active: [4] -15.2% | [6] -21.7% | [7] -26.8% | [9] -73% | [10] -82% | [13] -75.3% | [14] -53.7% | [15] -57.6% | [20] -66.2% | [17] -79.7% | [18] -86.4% | [19] -86.7%

CSc1ccc(SC2c3ccc(C)cc3Oc3nc(N)c(C#N)c(N)c32)cc1 (stereo not drawn)
active: [1] -74.2% | [2] -88.7% | [3] -20.9% | [4] -27.8% | [5] -72.5% | [6] -67.6% | [7] -91.1% | [8] 0.603% | [9] -96.6% | [10] -76.7% | [11] -88.7% | [13] -94% | [14] -90.5% | [15] -70.2% | [16] -26.1% | [17] -86.7% | [18] -76.3% | [19] -81.6%
inactive: [20] 15.3%

O=c1oc2c(C(F)(F)F)cccc2cc1-c1csc(Nc2ccc(OCCF)cc2)n1
inactive: [1] 24.2% | [2] 17.3% | [3] 31% | [4] 22.5% | [6] 27.4% | [8] 18.1% | [13] 66.2% | [15] 22.5% | [16] 23.3% | [18] 55.2%
active: [5] 4.07% | [7] -42.9% | [9] 9.77% | [10] -71.8% | [11] 2.54% | [14] 9.58% | [20] 4.4% | [17] -28.6% | [19] 4.98%

COc1ccc(CN2c3ccccc3Sc3ccccc32)cc1O
inactive: [1] 36.6% | [2] 71% | [3] 33.1% | [4] 36.3% | [5] 10% | [6] 50.4% | [8] 24.2% | [9] 42.5% | [11] 17.9% | [13] 71.9% | [14] 41.2% | [16] 45.6% | [18] 52.5% | [19] 14.4%
active: [7] -40.4% | [10] -7.4% | [15] -9.86% | [20] 4.23% | [17] -11%

CCOc1ccc(C(C)=O)cc1NC(=O)c1cccc(-c2nnn(CC)n2)c1
inactive: [1] 42.6% | [2] 59% | [3] 49.1% | [4] 36.8% | [5] 12.1% | [6] 42.5% | [8] 45% | [9] 35.5% | [11] 16.7% | [13] 47.2% | [14] 47.9% | [16] 59% | [18] 57.1%
active: [7] -38.3% | [10] -3.73% | [15] -1.89% | [20] 7.49% | [17] -16.7% | [19] 9.12%

CN(C)c1ccc(N=Nc2ccccn2)c(O)c1
active: [4] 7.8% | [5] 5.5% | [17] 0.733% | [18] -9.35% | [19] -2.06%
inactive: [1] 16.1% | [2] 14.4% | [3] 21.9% | [6] 57.9% | [7] 27.1% | [8] 11.8% | [9] 15% | [10] 17.3% | [11] 21.6% | [13] 13.8% | [14] 36.7% | [15] 46.3% | [16] 14.6% | [20] 19.9%

CC(C)(CCCN=C(N)Nc1ccc(Cl)cc1)c1ccc(F)cc1
active: [10] -54%
inactive: [1] 55.6% | [2] 95.6% | [3] 70.9% | [4] 69.2% | [5] 46.1% | [6] 28% | [7] 62% | [8] 79.6% | [9] 73.4% | [11] 80.1% | [13] 64.3% | [14] 41% | [15] 88.7% | [16] 72.6% | [20] 53.1% | [17] 76.1% | [18] 86.6% | [19] 51.5%

CC/C=C\C/C=C\C[C@H]1C/C=C2/C(=O)C=C[C@@H]2C/C=C\CCC(=O)O1
active: [2] -36.1% | [4] -1.49% | [5] -4.43% | [6] -11.8% | [7] -69.9% | [8] 2.89% | [9] -43.7% | [10] -29.9% | [15] -71.3% | [20] 3.94% | [17] -25.5% | [18] -13.3% | [19] 7.48%
inactive: [1] 12.1% | [3] 45.3% | [11] 23.2% | [13] 29.6% | [14] 19.3% | [16] 21%

COc1cc2c(cc1O)CC[C@@H]1[C@@H]2CC[C@]2(C)[C@@H](NCCN(C)C)CC[C@@H]12
active: [1] -77.2% | [2] -86.2% | [3] -91.6% | [4] -76.3% | [5] -84.7% | [6] -81.7% | [7] -94.3% | [8] -81.6% | [9] -84.3% | [10] -71% | [11] -94.3% | [13] -72.5% | [14] -82.6% | [15] -95.7% | [16] -78.8% | [20] -88.5% | [17] -86.5% | [18] -84.9% | [19] -63.7%

COc1ccc(SC2c3cc(OC)c(OC)cc3Oc3nc(N)c(C#N)c(N)c32)cc1 (stereo not drawn)
active: [1] -60.9% | [2] -70.9% | [3] -95% | [4] -42.1% | [5] -70% | [6] -19.9% | [7] -72.5% | [8] -51.7% | [9] -82.6% | [10] -79% | [11] -82.8% | [13] -68.9% | [14] -67.5% | [15] -79.5% | [16] -61.8% | [20] -69.5% | [17] -96.6% | [18] -43% | [19] -87.2%
